Bioassay records as filed in PubChem BioAssay.
LGR2 antag = inhibitors of bursicon-induced LGR2 CRE-luciferase signal, primary screen, cell-based, HEK293, CRE-luciferase reporter, bursicon stimulation; hit rate 0.35% among 380,000; bursicon-stimulated, 4 h; inhibition, % at 9.99 µM;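 active means drop in luminescence signal, shown as inhibition above about 50% in the replicate tests, limit read from the data, passing the limit was not always enough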;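 further: agonist challenge used bursicon conditioned medium at about half maximal strength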
CF NFkB inh = inhibitors of PAF-induced NF-kB signaling, primary screen, cell-based, GFP fluorescence, uHTS | AID 588850, 2011 | inhibition, % at 5 µM | hit rate 0.86% among 360,000 | KKLEB NF-kB-GFP reporter, GFP fluorescence overnight;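 active means at least 50% inhibition at 5 µM, scaled per plate between neutral and stimulator controls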;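 further: PAF is a Pseudomonas aeruginosa culture filtrate used as stimulus; plate controls were PAF-stimulated DMSO wells for no effect and unstimulated DMSO wells for full effect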
Shn3 inh set2 = reduction of Shn3 3'UTR firefly luciferase signal, primary screen, Schnurri-3 inhibitor project, cell-based, Clone20 osteoblasts, set 2; Clone20 osteoblast Shn3 3'UTR firefly luciferase, 24 h; inhibition, % at 12.5 µM; hit rate 0.52% among 360,000; AID 588674, 2011;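 active means mean inhibition of at least 75% with every replicate also reaching 75%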;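 further: 0% = median of neutral control wells and 100% = pilot-screen positive control compound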
EWS-Fli inh = EWS/Fli-driven NR0B1 reporter inhibitors, primary screen, A673 cells, NR0B1 luciferase, luminescence, MLPCN library; viability-normalised; inhibition, % at 12.6 µM; hit rate 0.67% among 350,000; AID 651661, 2012;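 active means mean inhibition of at least 50% after viability correction, with every replicate also passing that limit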;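 further: firefly luciferase signal divided by Alamar Blue viability fluorescence both relative to DMSO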
PAX8 reporter = inhibitors of PAX8-driven TPO luciferase reporter, primary screen, RMG-I cells, single concentration; hit rate 1.2% among 360,000; AID 652154, 2013; inhibition, % at 12.6 µM; SteadyGlo, 24 h;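 active means mean replicate inhibition at least 60% with every replicate also reaching 60%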;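 further: luciferase light reporting Pax8 driven TPO promoter activity; plate controls were median of neutral control wells for no effect and mitoxantrone controls for full effect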
KKLEB cytotox = cytotoxicity in KKLEB CF airway cells, primary screen, cytotoxicity control for CF NF-kB inhibitor project, cell-based, uHTS, fluorescence assay plates; KKLEB CF airway cells viability, ATPlite luminescence, overnight; stronger effect = lower value; cells stimulated with P. aeruginosa culture filtrate; activity change (cytotoxicity), % at 5 µM; hit rate 0.36% among 360,000; AID 602141, 2011;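 active means corrected activity change at or below -50% at 5 µM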
CF NFkB inh conf = inhibitors of PAF-induced NF-kB signaling, retest, confirmation, cell-based, GFP fluorescence, single concentration; KKLEB CF airway cells, overnight; inhibition, % at 5 µM; shares compounds with CF NFkB inh; hit rate 64% among 1,300; in the data active means inhibition above about 40%;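 further: stimulus PAF is a Pseudomonas aeruginosa filtrate and not platelet activating factor; plate controls were DMSO wells with stimulus for no effect and unstimulated DMSO wells for full effect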
* = called active by the depositor; u = inconclusive; x = no result shown. Shown are actives, neighbours in structure and some others; about 2% of the full set was active somewhere.

SMILES	LGR2 antag	CF NFkB inh	Shn3 inh set2	EWS-Fli inh	PAX8 reporter	KKLEB cytotox	CF NFkB inh conf
O=S(=O)(c1cccc2cnccc12)N1CCCNCC1	x	50.0*	12.8	x	x	-6.7	57.5*
Nc1ncc(-c2ccccc2)c(-c2ccc(O)cc2O)n1	3.6	51.2*	-9.5	-22.1	-10.4	-12.3	68.7*
CCN1CCN(Cc2ccc(NC(=O)c3ccc(C)c(NC(=O)c4cc(-c5ccc(Br)cc5)n[nH]4)c3)cc2C(F)(F)F)CC1	3.1	51.1*	11.6	54.1*	-1.9	-24.7	66.6*
O=C(Nc1ccc(F)cc1)N1CC(=O)N2[C@H](CO)[C@H](c3ccc(Br)cc3)[C@H]2C1	-6.9	x	x	3.6	10.3	x	x
Cc1cccc(NC(=O)c2onc3c2CCCC3)c1C	x	-3.9	-36.8	x	x	-4.6	x
O=C(CCCCCN1C(=O)c2ccccc2C1=O)Nc1ccccc1	x	-5.6	14.1	x	x	-2.8	x
Clc1cccc(Cc2c(-c3ccco3)nc3ccc(Cl)cn23)c1	8.2	69.5*	-7.5	-2.2	5.5	-14.0	-50.0
O=C(C[C@H]1C=C[C@@H](NC(=O)c2ccccc2)[C@H](CO)O1)NCCc1ccncc1	19.4	x	x	2.0	-3.0	x	x
Cc1ccc(Sc2c(C=O)c3ccccc3n2C)cc1	x	65.4*	7.8	x	x	-19.1	92.7*
COc1ccc2[nH]cc(C(=O)CCl)c2c1	18.1	81.6*	-53.4	24.7	28.3	-39.7	113.1*
COc1cccc(-c2ccc3ncnc(NCc4cccs4)c3c2)c1	11.5	61.3*	-15.0	17.9	-14.5	-7.3	85.2*
C[C@@H]1CCCCO[C@H](CN(C)Cc2ccc(C(F)(F)F)cc2)[C@@H](C)CN([C@H](C)CO)C(=O)c2cc(NS(=O)(=O)c3ccc(Cl)cc3)ccc2O1	2.8	x	x	2.4	-14.2	x	x
CCOC(=O)/C(=C\c1cccc(O)c1)c1nc2sc(C)c(C)c2c(=O)[nH]1	83.9*	74.5*	36.2	-3.2	15.6	-26.3	-96.6
CCC[n+]1c(C)sc2c3c(ccc21)CCCC3	x	58.5*	92.1*	x	x	-23.0	20.0
c1cc(-c2nnc3sc(C4CCCCC4)nn23)ccn1	x	50.6*	-2.5	x	x	-16.1	63.6*
CCSC1(SCC)N=C(N)C2(C#N)C(c3ccc(OC)c(OC)c3OC)C12C#N (centres undefined)	x	79.1*	-19.6	x	x	-16.7	35.4
CC(=O)N(C)C[C@H]1Oc2cc(C3=CCCCC3)ccc2S(=O)(=O)N([C@@H](C)CO)C[C@@H]1C	3.6	x	x	-11.1	x	x	x
Cc1ccc(S(=O)(=O)CCc2nnc(NC(=O)c3cnccn3)s2)cc1	x	-5.6	7.3	x	x	1.9	x
COc1cccc(S(=O)(=O)Nc2ccc3c(c2)OC[C@H](C)N(Cc2ccccc2F)C[C@@H](C)[C@@H](OC)CN(C)C3=O)c1	22.6	x	x	2.7	50.3	x	x
C[C@H]1CCCCO[C@H](CN(C)C)[C@@H](C)CN([C@@H](C)CO)C(=O)c2cc(NC(=O)CCC(F)(F)F)ccc2O1	7.1	x	x	1.7	-3.5	x	x
O=C(c1cnccn1)N1CC(=O)N2[C@@H](CO)[C@H](c3ccc(-c4ccccc4)cc3)[C@@H]2C1	-1.3	x	x	-0.5	-7.1	x	x
CC(C)Nc1ncnc2ccc(Br)cc12	25.1	70.3*	78.1	-8.4	-22.7	-6.7	84.7*
CCN1[C@H](C(=O)NC2CCC2)[C@@H](CO)[C@@H]2Cn3c(ccc(-c4ccc(F)cc4)c3=O)[C@@H]21	-4.4	x	x	-4.2	x	x	x
CN(C)CC(=O)N1[C@H](C#N)[C@H](c2ccccc2-c2cccc(C(=O)N(C)C)c2)[C@H]1CO	-3.1	x	x	-0.8	-7.6	x	x
Nc1ncnc(N2CCc3ccccc32)c1[N+](=O)[O-]	14.7	83.4*	-3.4	-14.3	-47.6	-24.0	98.3*
SMILES	LGR2 antag	CF NFkB inh	Shn3 inh set2	EWS-Fli inh	PAX8 reporter	KKLEB cytotox	CF NFkB inh conf
CO[C@H]1CC[C@@H]2CCN(C)C(=O)C[C@@H](c3ccccc3)CN(C)C(=O)c3cc(C#N)ccc3OC[C@@H]1O2	14.1	x	x	2.0	9.6	x	x
Cc1cc(C)nc(Sc2ncnc(N)c2[N+](=O)[O-])n1	10.5	63.0*	40.4	8.6	1.4	-12.0	63.1*
O=C(c1c[nH]c2ccccc12)C(Cl)c1ccccc1 (centres undefined)	21.1	63.2*	16.6	27.8	81.1*	-32.6	42.1*
CC(C)NC(=O)Nc1ccc2c(c1)C(=O)N([C@H](C)CO)C[C@@H](C)[C@H](CN(C)S(=O)(=O)c1cccs1)O2	-23.5	x	x	-1.5	x	x	x
CO[C@@H]1CN(C)C(=O)c2ccc(NS(=O)(=O)CC(F)(F)F)cc2OC[C@H](C)N(Cc2cccnc2)C[C@H]1C	-5.0	x	x	-1.6	2.4	x	x
CCOc1ccccc1NC(=O)c1nc(S(=O)(=O)Cc2ccccc2)ncc1Cl	3.3	79.9*	96.3*	u	133.6*	-30.6	94.4*
CC(=O)C1CCC2C3CCC4=CC(=O)CC[C@]4(C)[C@@]3(F)C(O)C[C@]12C (some centres undefined)	0.7	55.6*	10.8	4.4	2.9	25.8	-50.2
CC1(C)O[C@@H]2C[C@H]3[C@@H]4C[C@H](F)C5=CC(=O)CC[C@]5(C)[C@H]4[C@@H](O)C[C@]3(C)[C@]2(C(=O)CO)O1	6.0	73.8*	7.6	-11.3	14.8	-14.5	16.6
COc1ccccc1CNC(=O)C[C@@H]1C=C[C@@H](NC(C)=O)[C@@H](CO)O1	6.7	x	x	2.4	-3.8	x	x
CCC(=O)c1ccc(O)c(CC=C(C)C)c1	x	57.4*	-6.1	x	x	-8.2	64.4*
COc1ccc(C(=O)N[C@H](C(=O)Nc2nc3ccccc3[nH]2)C(C)C)cc1	-27.6	54.8*	-23.6	u	-1.2	-19.1	77.7*
C[C@@H]1CN([C@H](C)CO)C(=O)c2cc(NS(=O)(=O)c3cccs3)ccc2O[C@H]1CN(C)CC1CC1	-31.2	x	x	-10.7	3.5	x	x
O=C1NC[C@@H](c2ccccc2)OC(=O)[C@H](Cc2ccc(F)cc2)C/C=C\C[C@H]1CC(=O)N(CCO)Cc1ccccc1	-3.7	0.3	19.7	-0.1	22.3	-5.1	x
CCOCC(=O)NC1CCc2cc(OC(=O)COCC)c(OC)c(OC)c2-c2ccc(SC)c(=O)cc21 (centres undefined)	14.2	52.0*	9.2	53.0*	91.4*	-28.3	83.5*
COc1ccc(NC(=O)Nc2ccc3c(c2)C(=O)N([C@@H](C)CO)C[C@@H](C)[C@@H](CN(C)S(=O)(=O)c2ccc(Cl)cc2)OCCCC[C@@H](C)O3)cc1	-21.5	x	x	5.3	4.1	x	x
